According to PubChem BioAssay:
Values joined by “and” are separate entries in the source; they are usually repeats but may differ in a detail not shown here. Equal entries are not always repeated. Active and inactive are the calls of the source.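 The calls were made as follows, unless noted: active = compounds whose cell count with miR-34 switched on is under 0.7 times the count with it off; inactive = the rest.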

Tests used:
[1] = liver-stage malaria parasite growth inhibition, primary screen, cell-based, HepG2, luciferase luminescence, HepG2 viability (AID 624349; in the data active = parasite load remaining mostly below about 12%, no sharp cut-off; inactive = mostly above about 10%;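 also: 100% = mean of DMSO negative control wells on the same plate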); settings: P. berghei liver stage in HepG2, luciferase luminescence, concentration not given here; parasite load remaining: stronger effect = lower value; viability: measured here: HepG2 viability without parasites
[2] = stimulators of nuclear beta-catenin in C2C12, primary screen, imaging, WNT3A-conditioned medium, mouse C2C12, NPC library (AID 1117326; in the data active = nuclear beta-catenin stimulation mostly above about 4.2%, no sharp cut-off; inactive = mostly below about 10%); settings: stronger effect = higher value
[3] = stimulators of insulin release from INS-1E, primary screen, cell-based, 5 mM glucose, NPC library (AID 1117329;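 active = compound raises insulin release from rat beta cells at 5 mM glucose, no numeric limit stated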); settings: rat INS-1E insulin secretion, at 10 µM, stronger effect = higher value
[4] = growth inhibition of GSK3B-pretreated HCT116 cells – cell-based, CellTiter-Glo, 0.2 to 20 µM (AID 1117336;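 active = compounds lowering colon cancer cell viability after pretreatment blocking the GSK3B kinase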); settings: HCT116 viability after GSK3B inhibitor, at 20 µM, stronger effect = higher value
[5] = inhibition of endothelial tube formation, primary screen, imaging, VEGF stimulated, CD31 staining, tube area, NPC library (AID 1117340;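 active = compound that reduces growth-factor-driven endothelial tube area in a mixed cell culture, no cutoff stated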); settings: VEGF-stimulated ADSC/ECFC co-culture, at 10 µM, stronger effect = higher value
[6] = glucagon-like peptide 1 release enhancers, primary assay, NCI-H716 cell line, NPC library (AID 1117341;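 active = compound raises GLP1 secretion from the human gut endocrine cells, with no numeric limit stated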); settings: NCI-H716 cells, at 10 µM, stronger effect = higher value
[7] = HCT116 colon cancer cell growth inhibition, primary screen, CellTiter-Glo luminescence, NPC library (AID 1117342;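 active = compounds that lower survival of HCT116 colon cancer cells in the luminescence readout, no numeric limit stated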); settings: at 20 µM (top of the series)
[8] = CellTiter-Glo luminescent readout of SW480 viability loss, NPC library primary (AID 1117343;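 active = compounds that lower viability of the colon cancer cells in the luminescence readout, with no numeric limit stated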); settings: CellTiter-Glo luminescence; at 20 µM (top of the series) unless noted
[9] = decreased DLD-1 cellular survival, CellTiter-Glo luminescent readout, NPC compound collection, primary HTS (AID 1117346;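 active = compounds that lower survival of DLD-1 colon cancer cells in the luminescence readout, no cutoff given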); settings: DLD-1 viability, CellTiter-Glo luminescence; at 20 µM (top of the series)
[10] = differential killing of epithelial or mesenchymal cells, primary screen, imaging, PC-3E GFP, TEM4-18 mCherry, co-culture (AID 1345086;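 active = compounds killing one labelled cell type while sparing the other, by normalised counts and ratio limits, not self-fluorescent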;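 as to all read-outs here: cells exposed to compound for 72 h before imaging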;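 as to red/green cell ratio (normalised): normalised mesenchymal count divided by normalised epithelial count so high means epithelial killing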); settings: imaging cell counts, at 1 µM; for red/green cell ratio (normalised): actives lie on both sides, counts scaled to control wells, 1 = unselective
[11] = sensitizers of A549 cells to miR-34 induction, primary screen, imaging, A549 dox-inducible miR-34, nuclei and caspase counts (AID 1347080); settings: A549 miR-34 inducible, Hoechst nuclei count, 48 h
[12] = survival rescue of mitochondrial mutant cells in low glucose, primary screen, MELAS cybrids, Rieske KO mouse fibroblasts, CellTiter-Glo (AID 1508586;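 active = mean z-score across replicates of 1.96 or higher in either the MELAS or the Rieske mutant cell line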;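 also: z relative to plate mean and SD of compound and empty wells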)
[13] = target: NAD(+) hydrolase SARM1 (Homo sapiens) (UniProt Q6SZW1); assay: SARM1 TIR NADase inhibitors, cell lysate, NAD-Glo luminescence (AID 1508614;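 active = compound whose remaining NAD level is above about 45 nM, limit read from the data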;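 also: higher remaining NAD means stronger inhibition of SARM1 NADase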); settings: SAM-TIR HEK293T lysate NADase, at 1 µM, stronger effect = higher value
NAD(+) hydrolase SARM1 (Homo sapiens), sequence (Q6SZW1 whole entry, looked up): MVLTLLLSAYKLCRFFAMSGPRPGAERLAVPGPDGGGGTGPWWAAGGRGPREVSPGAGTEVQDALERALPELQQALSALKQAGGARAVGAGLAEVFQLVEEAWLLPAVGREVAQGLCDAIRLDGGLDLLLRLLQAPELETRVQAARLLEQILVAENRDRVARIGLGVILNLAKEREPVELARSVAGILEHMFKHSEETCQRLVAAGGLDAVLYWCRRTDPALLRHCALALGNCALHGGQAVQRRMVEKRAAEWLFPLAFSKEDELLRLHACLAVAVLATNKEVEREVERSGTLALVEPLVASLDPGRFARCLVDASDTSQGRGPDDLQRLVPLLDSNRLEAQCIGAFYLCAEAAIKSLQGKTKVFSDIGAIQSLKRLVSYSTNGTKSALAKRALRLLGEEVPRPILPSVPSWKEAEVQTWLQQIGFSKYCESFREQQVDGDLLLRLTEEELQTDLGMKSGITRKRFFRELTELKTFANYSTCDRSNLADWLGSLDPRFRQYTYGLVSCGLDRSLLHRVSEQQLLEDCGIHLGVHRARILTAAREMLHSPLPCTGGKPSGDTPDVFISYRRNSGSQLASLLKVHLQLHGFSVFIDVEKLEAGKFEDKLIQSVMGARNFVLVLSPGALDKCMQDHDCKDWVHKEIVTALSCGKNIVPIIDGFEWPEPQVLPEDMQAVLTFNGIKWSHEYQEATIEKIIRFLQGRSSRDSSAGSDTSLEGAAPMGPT

[14] = hESC survival regulators, cell-based (AID 493140; call rule not given here;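 also: cells exposed to compounds for four days before counting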); settings: human embryonic stem cell survival screen; stronger effect = higher value
[15] = measured here: epithelial PC-3E GFP cell survival
[16] = measured here: mesenchymal TEM4-18 mCherry cell survival
[17] = stronger effect = lower value, cell number ratio, induced over uninduced
[18] = measured here: relative caspase fold change +Dox/-Dox
[19] = measured here: total cells with miR-34 induction, stronger effect = lower value
[20] = measured here: total cells without miR-34 induction
[21] = MELAS cybrid survival, CellTiter-Glo 48 h, stronger effect = higher value
[22] = Rieske KO mouse fibroblast survival, CellTiter-Glo 72 h

With `CCOc1ccc2nc(S(N)(=O)=O)sc2c1` the parasite load remaining [1] was 32.3% (inactive) and 52.3% (inactive), the viability [1] was 171% and 98.2% and the nuclear beta-catenin stimulation ([2]; at 10 µM) was 1.3% (inactive). The nuclear beta-catenin stimulation ([2]; stimulation, at 2 µM) was 0.1%, the insulin secretion stimulation [3] was -2.2% (inactive) and the viability decrease [4] was 16.7% (inactive). For the same compound, the tube area decrease [5] was 20.8% (inactive), the GLP1 secretion stimulation [6] was 2.1% (inactive) and the inhibition of viability [7] was -30% (inactive). For the same compound, the viability decrease (inhibition) [8] was 85.7% (active), the viability decrease (inhibition) [9] was 7.15% (inactive) and the red/green cell ratio (normalised) [10] was 0.96 (inactive). The normalised cell number [10, 15] was 0.89, the normalised cell number [10, 16] was 0.86 and the fold change [11, 17] was 0.841 (inactive) and 0.925 (inactive). For the same compound, the fold change [11, 18] was 3.81 and 2.83, the cell count [11, 19] was 10500 and 10700 and the cell count [11, 20] was 12500 and 11500. The z-score [12, 21] was -0.477 (inactive), the z-score [12, 22] was 0.458 and the remaining NAD [13] was 10 nM (inactive).
For `Oc1c(I)cc(Cl)c2cccnc12`, the survival [14] was 4.42 (inactive), the parasite load remaining [1] was 11.3% (inactive) and 21.8% (inactive) and the viability [1] was 89.4% and 95.4%. The nuclear beta-catenin stimulation ([2]; at 10 µM) was 55.7% (active), the nuclear beta-catenin stimulation ([2]; stimulation, at 2 µM) was 6% and the insulin secretion stimulation [3] was -0.1% (inactive). For the same compound, the viability decrease [4] was 82% (active), the tube area decrease [5] was 110% (active) and the GLP1 secretion stimulation [6] was -5% (inactive). For the same compound, the inhibition of viability [7] was 81.2% (active), the viability decrease (inhibition) [8] was 127% (active) and the viability decrease (inhibition) [9] was 97.8% (active). The red/green cell ratio (normalised) [10] was 1 (inactive), the normalised cell number [10, 15] was 0.99 and the normalised cell number [10, 16] was 0.99. For the same compound, the fold change [11, 17] was 1.06 (inactive) and 0.786 (inactive), the fold change [11, 18] was 0.681 and 1.8 and the cell count [11, 19] was 5310 and 5470. For the same compound, the cell count [11, 20] was 5010 and 6960, the z-score [12, 21] was 0.113 (inactive) and the z-score [12, 22] was -0.741. The remaining NAD [13] was 10 nM (inactive).
In the case of `COc1ccc(O)cc1`, the nuclear beta-catenin stimulation ([2]; at 10 µM) is reported as 1.7% (inactive), the nuclear beta-catenin stimulation ([2]; stimulation, at 2 µM) is reported as 0.5% and the insulin secretion stimulation [3] is reported as -1.8% (inactive). For the same compound, the viability decrease [4] was 12.9% (inactive), the tube area decrease [5] was 18.7% (inactive) and the GLP1 secretion stimulation [6] was -0.4% (inactive). For the same compound, the inhibition of viability [7] was -4.9% (inactive), the viability decrease (inhibition) [8] was 88.2% (active) and the viability decrease (inhibition) [9] was 27.4% (inactive). For the same compound, the red/green cell ratio (normalised) [10] was 1.14 (inactive), the normalised cell number [10, 15] was 1.04 and the normalised cell number [10, 16] was 1.18. The fold change [11, 17] was 0.919 (inactive) and 0.917 (inactive), the fold change [11, 18] was 0.877 and 0.265 and the cell count [11, 19] was 7700 and 8110. The cell count [11, 20] was 8370 and 8840, the z-score [12, 21] was -0.189 (inactive) and the z-score [12, 22] was -0.254. For the same compound, the remaining NAD [13] was 10 nM (inactive).
For `CCCCOC(=O)c1ccc(O)cc1`, the survival [14] was 2.33 (inactive), the parasite load remaining [1] was 105% (inactive) and 43.2% (inactive) and the viability [1] was 94.2% and 99.8%. For the same compound, the nuclear beta-catenin stimulation ([2]; at 10 µM) was 1.7% (inactive), the nuclear beta-catenin stimulation ([2]; stimulation, at 2 µM) was 1.9% and the insulin secretion stimulation [3] was 4.6% (inactive). For the same compound, the viability decrease [4] was -64.4% (inactive), the tube area decrease [5] was 17% (inactive) and the GLP1 secretion stimulation [6] was -6.3% (inactive). The inhibition of viability [7] was 15% (inactive), the viability decrease (inhibition) [8] was 67.9% (active) and the viability decrease (inhibition) [9] was 9.6% (inactive). For the same compound, the red/green cell ratio (normalised) [10] was 1.09 (inactive), the normalised cell number [10, 15] was 1.43 and the normalised cell number [10, 16] was 1.56. The fold change [11, 17] was 0.899 (inactive) and 0.857 (inactive), the fold change [11, 18] was 1.34 and 7.37 and the cell count [11, 19] was 8710 and 10100. For the same compound, the cell count [11, 20] was 9690 and 11800, the z-score [12, 21] was 0.705 (inactive) and the z-score [12, 22] was -0.347. The remaining NAD [13] was 10 nM (inactive).
